IMPase Li cell – qHTS Assay for Identifying the Cell-Membrane Permeable IMPase Inhibitors: Potentiation with Lithium; Potency, µM (highest dose often 59.4 µM), without a hit: at the highest dose activity, negative = IMPase inhibition, actives largely listed as inhibitors; CHO-M1 cells, IP1 TR-FRET (IP-One), carbachol + lithium; AID 1457, 2008; 210,000 compounds, 0.35% hits;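 note: IP1 builds up when IMPase is blocked and the TR-FRET signal falls; potency is the fitted concentration of half-maximal effect; plate controls were basal vehicle for no effect and high inhibitor control for full effect; nearly all actives have a fitted effect of over 50% in size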
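Concentration–response in CHO-M1 cells, lithium-potentiated; 30 min at 37C. IP1 detected by competitive TR-FRET after 10 min lysis at RT. Hill-fitted AC50.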
Lamin A splicing – qHTS Assay for Modulators of Lamin A Splicing | 200,000 compounds, 0.01% hits | HeLa LMNA splicing GFP/RFP minigene ratio, 48 h | Potency, µM (titrated, usually from 46.1 µM), for the others: at the highest dose ratio change, negative = inhibition, usual class: inhibitors; active = well fitted inhibition curve with a large enough effect in the signal ratio, with a control signal flat, not every such curve was filed as active; inconclusive = small, poorly fitted or top-dose-only effect, or effect the other way, or a change in a side signal; the % refers to the signal ratio; note: potency is the fitted concentration of half-maximal effect; % is set by controls: 0 for no effect and ±100 for the full control effect
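Read-out is the ratio of GFP to DsRed2 object intensity, acquired by 488 nm laser-scanning cytometry on HeLa lamin A-EGFP minigene reporter cells. Compound incubation 48 hrs at 37 °C in Opti-MEM with 2% FBS; DMSO 0.5% final.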
HTT ATP protect – qHTS Multiplex Assay to Identify Dual Action Probes in a Cell Model of Huntington: Cytoprotection (ATP); AID 1471, 2008; 230,000 compounds, 0.14% hits; Potency, µM (titrated, usually from 56.4 µM), for inactives: cytoprotection (ATP increase), usual class: activators; PC12 HTT-Q103 induced, cytoprotection, ATP luminescence, 40 h; note: potency is the fitted concentration of half-maximal effect; % of control where 0% means no effect; nearly all actives have a fitted effect of over 45% in size
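Readout: ATPlite luminescence (ATP level). Model: stable PC12, inducible Htt exon1 Q103-GFP. Inducer: tebufenozide, 100 nM final. Compounds: dose series. No G418 in medium.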
HTT aggregate – qHTS Multiplex Assay to Identify Dual Action Probes in a Cell Model of Huntington: Aggregate Formation (GFP); AID 1688, 2009; PC12 HttQ103-GFP aggregates, Acumen cytometry, 40 h; 220,000 compounds, 1.1% hits; Potency, µM (doses to about 46.1 µM), for inactives: top-dose activity change, negative = inhibition, usual class: inhibitors; note: potency is the fitted concentration of half-maximal effect; % is set by controls: 0 for no effect and ±100 for the full control effect; nearly all actives have a fitted effect of over 60% in size
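Using laser scanning cytometry, GFP-positive aggregates were counted after lysis of PC12 cells induced with 100 nM tebufenozide to express HTT exon 1 Q103–GFP. Compounds were tested in titration.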
IMPase cell inh – qHTS Assay for Identifying the Cell-Membrane Permeable IMPase Inhibitors. CHO-M1 cells, IP1 accumulation, HTRF TR-FRET ratio. 120,000 tested, under 10 active. Inositol monophosphatase 1 (Rattus norvegicus), P97697. inhibition (IP1 accumulation), % at 46.1 µM; active = well fitted curve in the direction sought with a large enough effect in the signal ratio, not every such curve was filed as active; inconclusive = small, poorly fitted or top-dose-only effect, or a change in a side signal; inactive = no such curve, though single readings can be large or run the other way; the % refers to the signal ratio;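 note: cells stimulated with carbachol in lithium chloride buffer; plate controls were DMSO basal wells for no effect and reference inhibitor wells for full effect; higher means more IMPase inhibition seen as more IP1 and lower FRET ratio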
Target sequence (P97697 whole entry, looked up): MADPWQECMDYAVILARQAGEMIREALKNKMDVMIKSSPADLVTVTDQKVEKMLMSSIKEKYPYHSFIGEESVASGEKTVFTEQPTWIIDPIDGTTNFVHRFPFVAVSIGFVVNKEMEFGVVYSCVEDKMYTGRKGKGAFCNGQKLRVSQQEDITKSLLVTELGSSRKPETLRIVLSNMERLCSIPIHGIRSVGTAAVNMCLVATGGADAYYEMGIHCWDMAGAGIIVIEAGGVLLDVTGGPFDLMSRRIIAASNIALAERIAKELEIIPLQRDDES
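Measured: the HTRF emission ratio (665/620 nm) plus the 620 nm donor channel, each fitted to the Hill equation to give AC50. Cells were CHO-M1 given compounds up to 46 uM and a 30 min carbachol stimulation at 37C.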
NPSR antagonist – qHTS Assay for Antagonists of the Neuropeptide S Receptor: cAMP Signal Transduction. Q6W5P4. CHO-NPSR cells, cAMP TR-FRET, antagonist mode. Potency, µM (series often up to 38.3 µM), for inactives: at the top dose activity change, negative = inhibition, most hits filed as inhibitors. 220,000 compounds, 1% hits; note: potency is the fitted concentration of half-maximal effect; % is set by controls: 0 for no effect and ±100 for the full control effect; nearly all actives have a fitted effect of over 50% in size
Target sequence (Q6W5P4 whole entry, looked up): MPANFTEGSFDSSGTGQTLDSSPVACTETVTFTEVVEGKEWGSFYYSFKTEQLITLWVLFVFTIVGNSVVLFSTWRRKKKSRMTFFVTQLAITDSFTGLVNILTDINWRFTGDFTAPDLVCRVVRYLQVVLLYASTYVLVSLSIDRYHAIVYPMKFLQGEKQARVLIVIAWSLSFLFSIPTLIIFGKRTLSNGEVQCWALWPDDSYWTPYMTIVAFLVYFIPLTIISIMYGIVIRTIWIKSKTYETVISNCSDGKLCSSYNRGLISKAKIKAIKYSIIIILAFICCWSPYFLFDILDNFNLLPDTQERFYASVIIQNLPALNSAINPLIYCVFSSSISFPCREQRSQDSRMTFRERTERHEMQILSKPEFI
The depositor's hits bear a star; ? = inconclusive; . = not tested or not shown; [ ] = another dose, or the depositor's remark. Hits are enriched below; roughly 1.6% of the tested compounds scored in any of these assays. Unless noted, calls come from the whole dose curve; as a rule, active = well fitted curve in the direction sought with a large enough effect; inconclusive = small, poorly fitted or top-dose-only effect, or another doubt; inactive = no such curve, though single readings can be large; an effect the other way counts as inactive or inconclusive.

SMILES | IMPase Li cell | Lamin A splicing | HTT ATP protect | HTT aggregate | IMPase cell inh | NPSR antagonist
O=C(CCN1C(=O)COc2ccccc21)NCCCN1CCN(c2ccccc2F)CC1 | 26%[38.3 µM] | 12% | -34% | 3.2µM* | -3 | -6%[46.1 µM]
Cc1ccc(N=C2NC(=O)c3cc([N+](=O)[O-])ccc32)cc1 | 13µM* | -3% | -12%[10 µM] | 5% | ? | -52%
COC(=O)c1sc2cc(=O)n(-c3cccc(C(F)(F)F)c3)nc2c1O | 33% | 2%[46 µM] | -1%[10 µM] | -8% | . | 10µM*
Cc1cccc(N2CCN(C(=O)CSCc3c(C)noc3C)CC2)c1C | 9%[38.3 µM] | 5% | -14%[10 µM] | 7.1µM* | 6 | -20%[46.1 µM]
Cc1ccn2c(-c3csc(NCc4ccccc4)n3)c(C)nc2c1 | 30% | ? | 26%[1.9 µM] | 11µM* | 19 | ?
COc1ccc(CCN(C)CCC[C@@](C#N)(c2cc(OC)c(OC)c(OC)c2)C(C)C)cc1OC | . | . | -6%[1.9 µM] | . | 9 | .
CC(OC(=O)Cc1coc2ccc3ccccc3c12)C(=O)NC(N)=O (stereo not given) | . | . | 12%[10 µM] | 2%[9.22 µM] | . | -6%
O=C(N/N=C/c1cc(Br)ccc1O)c1cccc(N2CCCC2=O)c1 | -10% | ? | . | 2.2µM* | . | -30%
Cc1cccc(-n2ncc3c(NCc4cccs4)ncnc32)c1 | 13%[38.3 µM] | ? | -29% | 11µM* | 2 | -19%[46.1 µM]
CCCCc1ccc(Nc2nc(CCC)cc(=O)[nH]2)cc1 | 36%[38.3 µM] | ? | 20%[1.9 µM] | 35µM* | 13 | -18%[46.1 µM]
Fc1ccc(Oc2ccc3nnc(C(F)(F)F)n3n2)cc1 | -3% | 14%[9.22 µM] | 15%[10 µM] | 6% | . | 8%
Cc1ccc(S(=O)(=O)N(C)C)cc1NS(=O)(=O)c1ccc(Cl)s1 | -4% | -11% | 12%[0.074 µM] | -12% | . | -1%
Cc1nc(-n2[nH]c3c(c2=O)CCCC3)[nH]c(=O)c1Cc1ccccc1 | 29%[38.3 µM] | ? | -48%[10 µM] | ? | 8 | 7.9µM*
Cc1ccccc1S(=O)(=O)Cc1ccc(C(=O)N2CC(C)CC(C)C2)o1 (stereo not given) | -5%[38.3 µM] | -19% | -29% | -4% | 2 | -10%[46.1 µM]
N[C@@H](C(=O)O)[C@H](O)C(=O)O | . | . | 24%[1.9 µM] | . | . | .
CCN(CC)c1nc2ccccc2c(N)c1-c1ccccc1 | 13%[38.3 µM] | -18% | -5% | 11µM* | 15 | -5%[46.1 µM]
Brc1cc(Br)c2nc(-c3cccs3)ccc2c1 | 10µM* | 0% | -8% | 9% | ? | 25%[46.1 µM]
CCOC(=O)c1cc(S(=O)(=O)Nc2ccccc2)[nH]n1 | . | 4%[46 µM] | . | . | . | .
CCOc1ccc(CNS(=O)(=O)c2ccc3c(c2)CCCN3C(C)=O)cc1OC | . | -15%[46 µM] | . | . | . | .
N#C/C(=N\Nc1ccc(S(=O)(=O)N2CCOCC2)cc1)C(N)=S | . | ? | 5%[10 µM] | 5%[9.22 µM] | . | 43%
CCOC(=O)c1cnc2ccc(OC)cc2c1Nc1ccc(OCc2ccccc2Cl)cc1 | . | . | . | . | 7 | .
COc1ccc(OC)c(NC(=O)CSC2=Nc3ccccc3C3=NC(CCC(=O)NCCc4ccccc4)C(=O)N23)c1 (stereo not given) | . | -3%[46 µM] | . | . | . | .
O=C(O)c1c(C(=O)O)c2ccccc2[nH]c1=O | -11% | . | -1% | . | . | .
CC1CN(Cc2ccccc2)c2ccccc2NC1=S (stereo not given) | -13% | -21% | . | 8% | . | -51%
OCCNc1nc(Nc2cccc(O)c2)nc2ccccc12 | . | . | 12%[10 µM] | -11%[9.22 µM] | . | 0%
SMILES | IMPase Li cell | Lamin A splicing | HTT ATP protect | HTT aggregate | IMPase cell inh | NPSR antagonist
CC(C)[C@H](NC(=O)c1ccco1)C(=O)OCC(=O)c1ccc2c(c1)NC(=O)CO2 | 6% | 10%[46 µM] | 13%[10 µM] | -4% | . | 3%
CCOC(=O)N1CCN(S(=O)(=O)c2ccc(C(=O)Nc3nnc(CSC)o3)cc2)CC1 | -6% | ? | 0%[10 µM] | -15% | . | -4%
Cc1ccc(C(C)C)c(OCc2ccc(C(=O)N/N=C/c3cccc(O)c3O)cc2)c1 | 16% | ? | 7%[0.074 µM] | -11% | . | 10µM*
O=C(CCl)NCc1cc(-c2ccc(Cl)cc2)no1 | 1% | . | -198% | 35µM* | . | 11%
CC(C)CC(NC(=O)c1ccc(Cl)cc1)C(=O)OCC(=O)c1ccc2c(c1)NC(=O)CO2 (stereo not given) | 46%[38.3 µM] | ? | -61% | -12% | 10 | 10µM*
CCN1CCN(C2=CC3=CC(=C(C#N)C#N)CCC3CC2)CC1 (stereo not given) | 25% | ? | . | 2.8µM* | . | -59%
O=C1NCN(c2ccccc2)C12CCN(CCCC(c1ccc(F)cc1)c1ccc(F)cc1)CC2 | 20% | ? | ? | 14µM* | 4[20.6 µM] | 13µM*
CCOC(=O)c1c(-c2cccs2)csc1NC(C)=O | 24% | 1% | 3%[1.9 µM] | -14% | -2 | 23%[46.1 µM]
Cc1cc(C)c2c(N)c(C(=O)Nc3ccccc3C(F)(F)F)sc2n1 | . | -13%[46 µM] | . | . | . | .
COC(=O)CN(C)C(=O)CC1C(=O)NCCN1CC(C)(C)C (stereo not given) | 1% | 14%[46 µM] | 1.1µM* | ? | . | 0%
CCCCCCCCCCCCCCCCCC(=O)NC[C@@H](COP(=O)([O-])OCC[N+](C)(C)C)OCC | . | . | -21%[1.9 µM] | . | 4 | .
CCc1cc(OCCCSc2nc(C)cc(=O)[nH]2)ccc1Cl | 36%[38.3 µM] | ? | 6% | 35µM* | 7 | 15%[46.1 µM]
COc1ccccc1-c1nn2c(C(F)(F)F)nnc2s1 | 7.9µM* | 5% | -6%[0.074 µM] | -17% | -1 | ?
CC[C@]1(O)C[C@H]2CN(CCc3c([nH]c4ccccc34)[C@](C(=O)OC)(c3cc4c(cc3OC)N(C=O)[C@H]3[C@@](O)(C(=O)OC)[C@H](OC(C)=O)[C@@]5(CC)C=CCN6CC[C@]43[C@H]65)C2)C1 | . | . | -77%[1.9 µM] | . | 2 | .
CCCCNc1nc2c(S(=O)(=O)c3ccccc3)nnn2c2ccccc12 | 8.9µM* | . | -10% | 3% | . | ?
COc1cc2nc(=S)n3[nH]c(COc4ccccc4C)nc3c2cc1OC | -10% | -15% | 4%[10 µM] | 3% | . | -3%
CCNc1ncc2nc(-c3ccc(Cl)cc3)c(=O)n(Cc3ccc(F)cc3)c2n1 | 2µM* | ? | 5% | . | . | .
O=C(Cn1c2c(sc1=O)C1c3ccccc3OCC1CS2)Nc1ccc(Cl)c(Cl)c1 (stereo not given) | 11% | ? | 4%[10 µM] | 2.8µM* | . | -11%
COc1cccc([C@@H]2Oc3ccc(OC)cc3/C(=N/O[C@@H](C)c3cn([C@H]4COC[C@H]4O)nn3)[C@@H]2O)c1 | . | . | -10%[10 µM] | . | . | .
COc1ccc(-c2[nH]c(-c3ccc4c(c3)OCO4)nc2-c2ccccc2)cc1 | 1%[38.3 µM] | ? | -88% | ? | -6 | ?
C=C(C(C)=O)C(O)c1ccco1 (stereo not given) | 5% | . | . | . | . | .

High-throughput results: PubChem, National Center for Advancing Translational Sciences (NCATS)
